# Assay results from PubChem BioAssay AID1159580 (chemical genetic matrix, 2015).
# Where “and” joins values, the source holds several entries; their conditions need not be identical. Equal entries are not always repeated. The whole screen tested about 5,500 compounds, of which about 2,000 (36%) were called active. About 18% were inconclusive and are not listed. The list shows a part of the results. A number with no mark means an inactive call. Rule as the data show it: active = normalized growth mostly below about 0.91 (no sharp cut-off); inconclusive = no clear call, values can overlap the other calls; inactive = mostly above about 0.92.
# Assay: chemical genetic growth profiling, strain panel (AID 1159580);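 also: tested at 20 µM; growth read once vehicle control cultures reached saturation at 30 °C; 1 = growth at the plate median or of vehicle wells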
# Details: S. cerevisiae deletion strains, growth OD
structure (smiles),measurement,setting,value
COC(=O)c1c(C)c2c(c(C)c1O)OC(=O)c1c(C)c(Cl)c(O)c(Cl)c1O2,normalized growth,"locus YAL021C, strain ccr4, stronger effect = lower value",0.943
same,normalized growth,"locus YAL026C, strain drs2, stronger effect = lower value",0.951
same,normalized growth,"locus YAL030W, strain snc1, stronger effect = lower value",0.969
same,normalized growth,"locus YBL061C, strain skt5, stronger effect = lower value",0.968
same,normalized growth,"locus YBR009C, strain hhf1, stronger effect = lower value",0.935
same,normalized growth,"locus YBR021W, strain FUR4, stronger effect = lower value",0.962
same,normalized growth,"locus YBR023C, strain chs3, stronger effect = lower value",0.959
same,normalized growth,"locus YBR171W, strain sec66, stronger effect = lower value",0.975
same,normalized growth,"locus YBR229C, strain ROT2, stronger effect = lower value",0.985
same,normalized growth,"locus YBR231C, strain swc5, stronger effect = lower value",0.976
same,normalized growth,"locus YBR279W, strain paf1, stronger effect = lower value",0.944
same,normalized growth,"locus YCL011C, strain gbp2, stronger effect = lower value",0.96
same,normalized growth,"locus YCL016C, strain dcc1, stronger effect = lower value",0.967
same,normalized growth,"locus YCL029C, strain bik1, stronger effect = lower value",1.03
same,normalized growth,"locus YCL069W, strain vba3, stronger effect = lower value",0.944
same,normalized growth,"locus YCR088W, strain abp1, stronger effect = lower value",0.96
same,normalized growth,"locus YDL005C, strain med2, stronger effect = lower value",0.947
same,normalized growth,"locus YDL035C, strain GPR1, stronger effect = lower value",0.894
same,normalized growth,"locus YDL040C, strain nat1, stronger effect = lower value",0.943
same,normalized growth,"locus YDL074C, strain BRE1, stronger effect = lower value",0.926
same,normalized growth,"locus YDL101C, strain DUN1, stronger effect = lower value",0.98
same,normalized growth,"locus YDL134C, strain PPH21, stronger effect = lower value",0.941
same,normalized growth,"locus YDL185W, strain tfp1, stronger effect = lower value",0.995
same,normalized growth,"locus YDL192W, strain arf1, stronger effect = lower value",0.922
same,normalized growth,"locus YDR001C, strain nth1, stronger effect = lower value",0.969
same,normalized growth,"locus YDR069C, strain doa4, stronger effect = lower value",0.967
same,normalized growth,"locus YDR101C, strain arx1, stronger effect = lower value",1
same,normalized growth,"locus YDR137W, strain rgp1, stronger effect = lower value",0.87
same,normalized growth,"locus YDR159W, strain sac3, stronger effect = lower value",0.902
same,normalized growth,"locus YDR162C, strain NBP2, stronger effect = lower value",0.734 (active)
same,normalized growth,"locus YDR195W, strain ref2",1.03
same,normalized growth,"locus YDR297W, strain sur2, stronger effect = lower value",0.944
same,normalized growth,"locus YDR318W, strain mcm21, stronger effect = lower value",0.975
same,normalized growth,"locus YDR334W, strain swr1, stronger effect = lower value",0.939
same,normalized growth,"locus YDR335W, strain msn5, stronger effect = lower value",0.939
same,normalized growth,"locus YDR388W, stronger effect = lower value",0.984
same,normalized growth,"locus YDR392W, strain spt3, stronger effect = lower value",0.617 (active)
same,normalized growth,"locus YDR502C, strain sam2, stronger effect = lower value",0.96
same,normalized growth,"locus YEL003W, strain gim4, stronger effect = lower value",0.969
same,normalized growth,"locus YEL037C, strain rad23, stronger effect = lower value",0.957
same,normalized growth,"locus YEL061C, strain CIN8 (second series), stronger effect = lower value",0.961
same,normalized growth,"locus YEL061C, strain CIN8, stronger effect = lower value",0.986
same,normalized growth,"locus YER015W, strain faa2, stronger effect = lower value",0.977
same,normalized growth,"locus YER016W, strain bim1, stronger effect = lower value",0.96
same,normalized growth,"locus YER110C, stronger effect = lower value",1.03
same,normalized growth,"locus YER111C, strain swi4, stronger effect = lower value",0.979
same,normalized growth,"locus YER155C, strain BEM2 (second series), stronger effect = lower value",0.97
same,normalized growth,"locus YER155C, strain BEM2, stronger effect = lower value",1.01
same,normalized growth,"locus YER167W, strain BCK2, stronger effect = lower value",0.937
same,normalized growth,"locus YFR010W, strain ubp6, stronger effect = lower value",0.952
same,normalized growth,"locus YGL078C, strain dbp3, stronger effect = lower value",0.991
same,normalized growth,"locus YGL086W, strain mad1, stronger effect = lower value",0.962
same,normalized growth,"locus YGL167C, strain pmr1, stronger effect = lower value",0.95
same,normalized growth,"locus YGL173C, strain kem1, stronger effect = lower value",0.966
same,normalized growth,"locus YGL227W, strain vid30, stronger effect = lower value",0.969
same,normalized growth,"locus YGL240W, strain doc1, stronger effect = lower value",0.93
same,normalized growth,"locus YGL248W, strain PDE1, stronger effect = lower value",0.983
same,normalized growth,"locus YGL253W, strain hxk2, stronger effect = lower value",0.952
same,normalized growth,"locus YGR135W, strain pre9, stronger effect = lower value",0.964
same,normalized growth,"locus YGR229C, strain SMI1, stronger effect = lower value",0.462 (active)
same,normalized growth,"locus YGR252W, strain gcn5, stronger effect = lower value",0.927
same,normalized growth,"locus YHR013C, strain ard1, stronger effect = lower value",0.946
same,normalized growth,"locus YHR027C, strain rpn1, stronger effect = lower value",0.957
same,normalized growth,"locus YHR030C, strain SLT2, stronger effect = lower value",0.992 and 0.949
same,normalized growth,"locus YHR079C, strain IRE1 (second series), stronger effect = lower value",1.03
same,normalized growth,"locus YHR079C, strain IRE1, stronger effect = lower value",0.94
same,normalized growth,"locus YHR094C, strain hxt1, stronger effect = lower value",1.03
same,normalized growth,"locus YHR129C, strain ARP1, stronger effect = lower value",0.973
same,normalized growth,"locus YHR142W, strain chs7, stronger effect = lower value",0.849 (active)
same,normalized growth,"locus YHR200W, strain rpn10, stronger effect = lower value",0.993
same,normalized growth,"locus YIL066C, strain RNR3, stronger effect = lower value",0.892
same,normalized growth,"locus YIL073C, strain SPO22, stronger effect = lower value",0.976
same,normalized growth,"locus YIL125W, strain kgd1, stronger effect = lower value",1.01
same,normalized growth,"locus YIR030C, strain dcg1, stronger effect = lower value",1.02
same,normalized growth,"locus YJL092W, strain hpr5, stronger effect = lower value",0.979
same,normalized growth,"locus YJL095W, strain BCK1 (second series), stronger effect = lower value",0.955
same,normalized growth,"locus YJL095W, strain BCK1, stronger effect = lower value",0.84 and 0.969
same,normalized growth,"locus YJL115W, strain asf1, stronger effect = lower value",0.956
same,normalized growth,"locus YJL129C, strain trk1, stronger effect = lower value",0.9
same,normalized growth,"locus YJL134W, strain LCB3, stronger effect = lower value",1
same,normalized growth,"locus YJL154C, strain vps35, stronger effect = lower value",0.967
same,normalized growth,"locus YJL164C, strain tpk1, stronger effect = lower value",0.926
same,normalized growth,"locus YJL166W, strain qcr8, stronger effect = lower value",0.94
same,normalized growth,"locus YJL168C, strain set2, stronger effect = lower value",0.997
same,normalized growth,"locus YJL187C, strain SWE1 (second series), stronger effect = lower value",0.966
same,normalized growth,"locus YJR043C, strain POL32, stronger effect = lower value",0.853 (active)
same,normalized growth,"locus YJR066W, strain TOR1, stronger effect = lower value",0.878
same,normalized growth,"locus YKL009W, strain mrt4, stronger effect = lower value",1.01
same,normalized growth,"locus YKL068W, stronger effect = lower value",1
same,normalized growth,"locus YKL085W, strain MDH1 (second series), stronger effect = lower value",1.01
same,normalized growth,"locus YKL085W, strain MDH1, stronger effect = lower value",1.01
same,normalized growth,"locus YKL160W, strain elf1, stronger effect = lower value",0.956
same,normalized growth,"locus YKL190W, strain CNB1, stronger effect = lower value",0.957
same,normalized growth,"locus YKR001C, strain vps1, stronger effect = lower value",0.937
same,normalized growth,"locus YKR026C, strain gcn3, stronger effect = lower value",0.97
same,normalized growth,"locus YKR091W, strain srl3, stronger effect = lower value",0.967
same,normalized growth,"locus YLL001W, strain dnm1, stronger effect = lower value",0.959
same,normalized growth,"locus YLL026W, stronger effect = lower value",0.975
same,normalized growth,"locus YLL041C, strain sdh2, stronger effect = lower value",0.964
same,normalized growth,"locus YLR027C, strain aat2, stronger effect = lower value",0.984
same,normalized growth,"locus YLR039C, strain RIC1, stronger effect = lower value",0.928
same,normalized growth,"locus YLR058C, strain SHM2, stronger effect = lower value",0.985
same,normalized growth,"locus YLR102C, strain apc9, stronger effect = lower value",1.01
same,normalized growth,"locus YLR113W, strain HOG1, stronger effect = lower value",1.04
same,normalized growth,"locus YLR221C, strain rsa3, stronger effect = lower value",0.958
same,normalized growth,"locus YLR258W, strain gsy2, stronger effect = lower value",0.937
same,normalized growth,"locus YLR262C, strain YPT6 (second series), stronger effect = lower value",0.855 (active)
same,normalized growth,"locus YLR262C, strain YPT6, stronger effect = lower value",0.865
same,normalized growth,"locus YLR268W, strain sec22, stronger effect = lower value",1
same,normalized growth,"locus YLR320W, strain mms22, stronger effect = lower value",0.932
same,normalized growth,"locus YLR330W, strain CHS5, stronger effect = lower value",0.987
same,normalized growth,"locus YLR342W, strain FKS1 (second series), stronger effect = lower value",0.751 (active)
same,normalized growth,"locus YLR342W, strain FKS1, stronger effect = lower value",0.971
same,normalized growth,"locus YLR357W, strain rsc2, stronger effect = lower value",0.922
same,normalized growth,"locus YLR370C, strain arc18, stronger effect = lower value",0.958
same,normalized growth,"locus YLR371W, strain rom2, stronger effect = lower value",1.03
same,normalized growth,"locus YLR384C, strain iki3, stronger effect = lower value",0.983
same,normalized growth,"locus YLR418C, strain cdc73, stronger effect = lower value",0.83 (active)
same,normalized growth,"locus YML016C, strain PPZ1, stronger effect = lower value",1.01
same,normalized growth,"locus YML032C, strain rad52, stronger effect = lower value",0.959
same,normalized growth,"locus YML120C, strain ndi1, stronger effect = lower value",0.957
same,normalized growth,"locus YML124C, strain tub3, stronger effect = lower value",1.02
same,normalized growth,"locus YMR058W, strain fet3, stronger effect = lower value",0.95
same,normalized growth,"locus YMR078C, strain ctf18, stronger effect = lower value",1.01
same,normalized growth,"locus YMR125W, strain sto1, stronger effect = lower value",0.986
same,normalized growth,"locus YMR129W, stronger effect = lower value",0.974
same,normalized growth,"locus YMR205C, strain PFK2, stronger effect = lower value",0.879
same,normalized growth,"locus YMR223W, strain ubp8, stronger effect = lower value",0.949
same,normalized growth,"locus YMR231W, strain pep5, stronger effect = lower value",0.954
same,normalized growth,"locus YMR307W, strain GAS1, stronger effect = lower value",0.545 (active)
same,normalized growth,"locus YNL067W, strain RPL9B, stronger effect = lower value",0.996
same,normalized growth,"locus YNL071W, strain lat1, stronger effect = lower value",0.932
same,normalized growth,"locus YNL183C, strain NPR1, stronger effect = lower value",0.931
same,normalized growth,"locus YNL209W, strain ssb2, stronger effect = lower value",0.991
same,normalized growth,"locus YNL233W, strain BNI4, stronger effect = lower value",0.916
same,normalized growth,"locus YNL248C, strain rpa49, stronger effect = lower value",0.954
same,normalized growth,"locus YNL250W, strain rad50, stronger effect = lower value",1.02
same,normalized growth,"locus YNL271C, strain bni1, stronger effect = lower value",1
same,normalized growth,"locus YNL298W, strain CLA4, stronger effect = lower value",1.01
same,normalized growth,"locus YNL307C, strain MCK1, stronger effect = lower value",0.978
same,normalized growth,"locus YNL322C, strain KRE1 (second series), stronger effect = lower value",0.976
same,normalized growth,"locus YNR049C, strain mso1, stronger effect = lower value",0.955
same,normalized growth,"locus YNR052C, strain pop2, stronger effect = lower value",0.967
same,normalized growth,"locus YOL012C, strain htz1",1.87
same,normalized growth,"locus YOL147C, strain pex11, stronger effect = lower value",1
same,normalized growth,"locus YOR001W, strain rrp6, stronger effect = lower value",0.945
same,normalized growth,"locus YOR061W, strain CKA2, stronger effect = lower value",0.99
same,normalized growth,"locus YOR069W, strain VPS5, stronger effect = lower value",1.01
same,normalized growth,"locus YOR070C, strain gyp1, stronger effect = lower value",0.98
same,normalized growth,"locus YOR080W, strain dia2, stronger effect = lower value",0.965
same,normalized growth,"locus YOR083W, strain WHI5, stronger effect = lower value",0.932
same,normalized growth,"locus YOR106W, strain vam3, stronger effect = lower value",0.877
same,normalized growth,"locus YOR136W, strain idh2, stronger effect = lower value",0.997
same,normalized growth,"locus YOR144C, strain elg1, stronger effect = lower value",1.02
same,normalized growth,"locus YOR184W, strain ser1, stronger effect = lower value",0.874
same,normalized growth,"locus YOR231W, strain MKK1, stronger effect = lower value",0.972
same,normalized growth,"locus YOR265W, strain rbl2, stronger effect = lower value",0.962
same,normalized growth,"locus YOR270C, strain vph1, stronger effect = lower value",0.715 (active)
same,normalized growth,"locus YOR290C, strain snf2, stronger effect = lower value",0.92
same,normalized growth,"locus YOR316C, strain cot1, stronger effect = lower value",1
same,normalized growth,"locus YPL051W, strain arl3, stronger effect = lower value",0.925
same,normalized growth,"locus YPL078C, strain atp4, stronger effect = lower value",0.964
same,normalized growth,"locus YPL106C, strain sse1, stronger effect = lower value",0.903
same,normalized growth,"locus YPL240C, strain hsp82, stronger effect = lower value",0.96
same,normalized growth,"locus YPL256C, strain CLN2, stronger effect = lower value",0.954
same,normalized growth,"locus YPR119W, strain clb2, stronger effect = lower value",1
same,normalized growth,"locus YPR141C, strain kar3, stronger effect = lower value",0.995
same,normalized growth,"locus YPR163C, strain tif3, stronger effect = lower value",1.02
same,normalized growth,"locus YPR167C, strain met16, stronger effect = lower value",0.982
same,normalized growth,"strain wtn01, stronger effect = lower value",1
